Results as given in PubChem BioAssay AID687014 (The Scripps Research Institute Molecular Screening Center, 2013).
Out of some 370,000 compounds screened, about 6,800 (1.8%) were called active.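 Rule for the calls: active = activation above a cutoff set at the mean of all screened compounds plus 3 SD (cut at about 10% in these data); inactive = the rest.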 The full list was thinned out, with actives kept by preference.

test system: Nuclear hormone receptor DAF-12 (Heterodera glycines), GAL4 fusion; assay: hgDAF-12 GAL4 fusion reporter activation – cell-based, luminescence, HEK293, UAS-luciferase, primary screen (AID 687014); conditions: HEK293 GAL4-hgDAF12 UAS-luciferase reporter, agonist luminescence; at 6.8 µM; stronger effect = higher value;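 note: 0% = DMSO wells and 100% = sodium butyrate wells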

Compound | activation
Cc1cc(C)c2c(c1)NP(=S)(c1ccccc1)N2 (stereo not given) | 13.1% (active)
O=c1[nH]c(=O)n(Cc2ccccc2)c(O)c1/C=N/Nc1c(F)c(F)c(F)c(F)c1F | -0.57% (inactive)
CC(C)(C)c1ccc(OC(=O)N2CCCCC2)cc1 | 14.4% (active)
CN(C)CC1CCCCC1=O (stereo not given) | 1.62% (inactive)
CCCC[N+]1(C)C2CC(OC(=O)C(CO)c3ccccc3)CC1C1OC12 (stereo not given) | -2.54% (inactive)
CN1CCN(C(=O)COc2ccc(C(C)(C)C)cc2Br)CC1 | 1.63% (inactive)
CS(=O)(=O)N1CCC2CCNC2C1 (stereo not given) | -2.06% (inactive)
O=S(=O)(c1ccccc1)N1CCC2CCNC2C1 (stereo not given) | 1.08% (inactive)
c1ccc2sc(C3CCCNC3)nc2c1 (stereo not given) | 11.6% (active)
NC(=O)Nc1cccc(C(F)(F)F)c1 | 1.53% (inactive)
CCN(CC)C(=O)[C@@H]1C=C2c3cccc4[nH]c(Br)c(c34)C[C@H]2N(C)C1 | -1.1% (inactive)
CCC(C)NC1(c2ccccc2)CCCCC1 (stereo not given) | 1.32% (inactive)
O=c1[nH]c(=O)n(CCc2ccccc2)c(O)c1/C=N/N1CCOCC1 | 0.56% (inactive)
COc1ccc2c(c1)[C@@]13CCCCC1[C@@H](C2)NCC3 (stereo not given in full) | 4.73% (inactive)
O=C(N/N=C/c1c(O)n(C2CC2)c(=S)[nH]c1=O)c1ccccc1Cl | 2.67% (inactive)
c1ccc2sc(N3CCNCC3)nc2c1 | 5.89% (inactive)
COc1cc(C(c2c(O)c3ccccc3oc2=O)c2c(C)n(C)n(-c3ccccc3)c2=O)ccc1O (stereo not given) | 2.01% (inactive)
O=C(N/N=C/c1c(O)n(C2CC2)c(=S)[nH]c1=O)c1ccccc1 | 11.8% (active)
Brc1ccc2c(c1)CNCc1cnnn1-2 | 0.9% (inactive)
O=c1[nH]c(=S)n(C2CC2)c(O)c1/C=N/N1CCOCC1 | -1.58% (inactive)
Clc1ccc([C@@H]2CC3CCC2N3)cn1 (stereo not given in full) | 1.87% (inactive)
Cc1cc(N2CCNC[C@@H]2C)ccc1N1CC[C@H](O)C1 | 0.8% (inactive)
O=C(Nc1cccc(OC(=O)N2CCCCC2)c1)N1CCOCC1 | -0.57% (inactive)
COP(=O)(Sc1ccccc1)C(Cc1ccccc1)NC(=O)OCc1ccccc1 (stereo not given) | 1.8% (inactive)
Cc1ccccc1CCC[C@@H](CC1CCCCC1)CN(C)C(=O)Oc1ccccc1 | 0.88% (inactive)
O=C(N/N=C/c1c(O)n(Cc2ccccc2)c(=O)[nH]c1=O)c1ccccc1 | 16% (active)
CC[N+](CC)(CC)CCCCCCCCCC[N+](CC)(CC)CC | 0.44% (inactive)
COc1ccc2c(c1)NP(=S)(c1ccccc1)N2 (stereo not given) | 23.2% (active)
CO[C@H]([C@H](C)/C=C/N(C)C=O)[C@@H](C)C(=O)CC[C@H](C)[C@H](O)[C@H](C)[C@H]1OC(=O)/C=C/C(C)=C/[C@H](O)[C@H](OC)C[C@@H]2C=CC[C@@H](C[C@H](OC)[C@@]3(CO3)[C@@H](OC)C[C@@H](OC)[C@@H]1C)O2 | -9.43% (inactive)
COc1cc(OC)cc(C(=O)NCCN2CCC3(CC2)C(=O)NCN3c2ccccc2)c1 | -1.03% (inactive)
